In PubChem BioAssay AID488846 (National Center for Advancing Translational Sciences (NCATS), 2010):
Values without a mark were called inactive. Calls follow the shape of the dose curve; as a rule, active = well fitted curve in the direction sought with a large enough effect; inactive = no such curve, though single readings can be large or run the other way.

These compounds were tested against Alpha-galactosidase A (Homo sapiens) (UniProt P06280) (assay: qHTS Assay for Inhibitors and Activators of N370S glucocerebrosidase as a Potential Chaperone Treatment of Gaucher Disease: Alpha-Galactosidase Counterscreen for Probe SAR). Settings: purified human alpha-galactosidase, 4-MU-alpha-Gal fluorescence.
Alpha-galactosidase A (Homo sapiens), sequence (P06280 whole entry, looked up): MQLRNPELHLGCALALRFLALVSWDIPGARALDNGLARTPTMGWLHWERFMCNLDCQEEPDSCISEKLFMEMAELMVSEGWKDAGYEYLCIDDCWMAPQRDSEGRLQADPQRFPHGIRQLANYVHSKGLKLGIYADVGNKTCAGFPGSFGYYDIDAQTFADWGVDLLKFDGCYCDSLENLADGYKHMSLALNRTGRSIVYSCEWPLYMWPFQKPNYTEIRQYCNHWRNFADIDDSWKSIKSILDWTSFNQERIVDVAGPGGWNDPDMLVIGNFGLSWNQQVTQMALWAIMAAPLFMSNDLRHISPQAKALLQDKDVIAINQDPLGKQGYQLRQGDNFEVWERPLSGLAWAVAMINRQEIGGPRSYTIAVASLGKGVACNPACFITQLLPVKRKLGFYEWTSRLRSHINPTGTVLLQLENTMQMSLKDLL
Description: NIH Chemical Genomics Center [NCGC] NIH Molecular Libraries Probe Production Centers Network [MLPCN] MLPCN Grant: MH086442-01 Assay Submitter (PI): Wei Zheng Glucocerebrosidase (GC) catalyzes the hydrolysis of beta-glucocerebroside to glucose and ceramide in lysosomes. Mutations in the glucocerebrosidase gene result in Gaucher disease, an autosomal recessive lysosomal storage disorder. Many of the mutations encountered in patients with Gaucher disease are missense alterations that may cause misfolding, decreased stability and/or mistrafficking of this lysosomal protein. […] These inhibitors include iminosugar analogs and three non-iminosugar inhibitors identified from a previous HTS of 62,000 compounds with the wild type recombinant enzyme. However, the enhancement of enzyme activity by the chaperone action of an enzyme inhibitor must be balanced against the direct inhibition of the enzyme. An enzyme activator could also function as a chaperone by binding to the enzyme and helping to correct its misfolding and mistrafficking. While activators for GC have not yet been identified, they may have better therapeutic potential than inhibitors. Therefore the discovery and development of chemical activators may provide a new strategy for the chaperone therapy. To characterize compound selectivity, selected hits from the primary screen were screened against purified alpha-galactosidase, a related sugar hydrolase. Alpha-galactosidase is a homodimeric glycoprotein that hydrolyzes the terminal alpha-galactosyl moieties from glycolipids and glycoproteins.
NCGC Assay Protocol Summary: This is a fluorogenic enzyme assay with 4-Methylumbelliferyl alpha-D-galactopyranoside as the substrate and human […] as the enzyme preparation. Upon the hydrolysis of this fluorogenic substrate, the resulting product, […]. 4-Methyllumbelliferone, can be excited at 365 nm and emits at 440 nm. This fluorescence which can be detected by a standard fluorescence plate reader. Data were normalized to the controls for basal activity (without enzyme) and 100% activity (with enzyme). In the AC50 values were determined from concentration-response data modeled with the standard Hill equation. Assay buffer: 50 mM citric acid (titrated with potassium phosphate to pH 4.5), 0.005% Tween-20, pH 4.5. (pH 4.5 is an optimal condition for this enzyme assay) 1536-well assay protocol for the human alpha-galactosidase: (1) Add 2 ul/well of enzyme (12 nM final) (2) Add 23 nL compounds in DMSO solution. The final titration was 0.7 nM to 77 uM. (3) Add 1 ul of substrate ([…]) (4) Incubate at room temperature for 20 min. (5) Add 2 ul stop solution (1M NaOH and 1M Glycine mixture, pH 10) (6) Detect the assay plate in a ViewLux plate reader (PerkinElmer) with Ex=365 nm and Em=440nm.

Structure (SMILES)	max response
C#Cc1ccc(NC(=O)c2cnn3c(C)cc(C)nc23)cc1	-7.39%
O=C(Nc1ccccc1Sc1ccccc1)c1cnn2c1NC(=C1CC1)C=C2C(F)(F)F	-8.17%
C=C1C=C(C(F)F)n2ncc(C(=O)Nc3ccc(C(C)CC)cc3)c2N1 (stereo unspecified)	-7.63%
O=C(NC1CCCCC1)c1cnn2c1NC(=C1CC1)C=C2C(F)F	-4.62%
O=C(Nc1ccccc1Sc1ccccc1)c1cnn2c1NC(=C1CC1)C=C2C(F)F	-8.53%
O=C(Nc1ccc2c(c1)CCC2)c1cnn2c1NC(=C1CC1)C=C2C(F)F	-2.77%
